# Source: PubChem BioAssay AID651820 (National Center for Advancing Translational Sciences (NCATS), 2012)
# Out of some 340,000 compounds screened, about 12,000 (3.5%) were called active. About 18% were inconclusive and are not listed. This is one part of a sample in which actives are shown more often than they occur. A number with no mark means an inactive call. Calls come from the whole dose curve; as a rule, active = well fitted inhibition curve with a large enough effect; inconclusive = small, poorly fitted or top-dose-only effect, or another doubt; inactive = no such curve, though single readings can be large or run the other way.
# Test: qHTS Assay for Inhibitors of Hepatitis C Virus (HCV)
# Settings: Huh7.5.1 HCVcc-Cre infection, luciferase reporter, 44 h; series mostly up to 41.8 µM; activity change, negative = inhibition: at the top concentration
# Method in brief: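 Luciferase read-out (15 sec integration) after a 15 min room-temperature substrate step quantifies HCVcc-Cre infection. Cells, 1,000 per well, had compound added 4 h post-plating, then virus at ~0.5 moi, and were cultured 44 h.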
# % is set by controls: 0 for no effect and ±100 for the full control effect; potency is the fitted concentration of half-maximal effect.
SMILES,"activity change, negative = inhibition",Potency
CC(C)(C)c1ccc(C(=O)NCc2ccco2)cc1,-7.43%,
CN(CCc1ccccc1)C(=O)c1cccc(NC(=O)Cc2cccc(NC(=O)C3CCCN(C(=O)CCc4ccccc4)C3)c2)c1 (stereo not given),,0.794 µM (active)
CC1CN(C(=O)c2ccc([N+](=O)[O-])s2)CC(C)O1 (stereo not given),26.4%,
O=C(OCC(=O)N1CCN(C(=O)c2ccco2)CC1)c1ccc(Cl)c(Cl)c1,-4.4%,
CCOC(=O)C1CCCN(C(=O)c2ccc(C)c(S(=O)(=O)N3CCCCC3)c2)C1 (stereo not given),21.1%,
O=C(COc1ccccc1F)NNC(=O)c1cc(Br)ccc1Cl,15.1%,
N#CC(Cc1cc2ccccc2n1S(=O)(=O)c1ccccc1)OCc1ccccc1 (stereo not given),-4.57%,
OC(COc1ccccc1)Cn1cc(Br)cn1 (stereo not given),9.27%,
Cn1cc(C2OC(=O)c3ccccc32)c2ccccc21 (stereo not given),-11.7%,
COc1ccc(NC(=O)CNc2cc(S(=O)(=O)N3CCOCC3)ccc2N2CCOCC2)c(OC)c1,11%,
CC(CC(=O)O)CC(=O)NNC(=O)c1cccc(Br)c1 (stereo not given),7.99%,
COc1cccc(NC(=O)CSc2nnc(C3CCCCC3)n2N)c1,-4.82%,
Cn1c(=O)cc(SCC(=O)N2CCN(C(=O)c3ccco3)CC2)c2ccccc21,-1.57%,
CCOC(=O)C1CCN(CC(=O)Nc2ccc(OC)c(S(=O)(=O)N3CCCCC3)c2)CC1,6.66%,
COc1cc2c(cc1OC)C(c1ccncc1)CC(=O)N2 (stereo not given),29.9%,
COc1ccc([C@H]2CC(=O)C=C(/C=C/c3ccccc3)C2)cc1,1.94%,
COc1ccc(S(=O)(=O)N2CCc3ccccc32)cc1C(=O)Nc1cc(S(C)(=O)=O)ccc1Cl,-5.31%,
C/C(=N\NC(=S)Nc1ccc(C)cc1)c1cc2ccccc2o1,,10 µM (active)
CCOC(=O)c1c(NC(=O)C(C)Sc2c[nH]c3ccccc23)sc2c1CCC2 (stereo not given),,11.2 µM (active)
Cc1nnc(NC(=O)c2ccc3nccnc3c2)s1,17.6%,
CNc1nc(Nc2ccc(C)c(Cl)c2)nc(N)c1[N+](=O)[O-],,11.2 µM (active)
CCCCn1c(N)c(N(CC(C)C)C(=O)CN(C)S(=O)(=O)c2ccc(F)cc2)c(=O)[nH]c1=O,2.2%,
CC1=CC(C)(C)N(C(=O)CSc2nnc(-c3ccccc3)o2)c2ccc(C)cc21,,11.2 µM (active)
CN(C)C(CNC(=O)Cc1ccc([N+](=O)[O-])cc1)c1ccccc1 (stereo not given),-24.7%,
CC(OC(=O)CNC(=O)c1cccc(F)c1)C(=O)NC1CCCCC1C (stereo not given),-18.8%,

SMILES,"activity change, negative = inhibition",Potency
O=C(COC(=O)c1ccc(F)cc1)Nc1nc2ccc([N+](=O)[O-])cc2s1,-29.2%,
Cc1ccc(NC(=O)C2CC(=O)N(c3ccc4c(c3)OCCO4)C2)cc1S(=O)(=O)N1CCCCCC1 (stereo not given),,10 µM (active)
O=C(NCc1ccncc1)C(=O)NCc1ccco1,15%,
COCCNc1nnc(SCC(=O)NNC(=O)c2ccco2)s1,-1.76%,
Cc1cc(C)n(-c2nc(C(F)(F)F)nc3ccccc23)n1,-1.56%,
O=C(COC(=O)c1cccs1)Nc1ccccc1Cl,7.58%,
CN1CCN(c2ccc([N+](=O)[O-])c(Sc3nc4ccccc4[nH]3)c2)CC1,-7.82%,
CN(CC(=O)Nc1cccc(F)c1)C(=O)CC1CCCC1,-6.09%,
O=C(CCNC(=O)c1ccc(Br)cc1)NCCCc1ccccc1,24.9%,
CC1CCN(Cc2nc(-c3ccc(Cl)cc3)no2)CC1,5.28%,
CC(C)(C)c1nnc2sc(SCC(O)=C(C#N)c3nc4ccccc4[nH]3)nn2c1=O,-8.95%,
CN1C(c2ccc(F)cc2)=CS/C1=C(/C#N)c1nnc2n1-c1ccccc1SC2,6.19%,
C/C(=N\Nc1ccccc1)c1cccs1,3.85%,
COc1cccc(NC(=O)COC(=O)c2ccc3ccccc3n2)c1,9.47%,
O=C1c2ccccc2S(=O)(=O)c2cc(N3CCN(c4ccccn4)CC3)ccc21,10.4%,
CN(C)c1ccc(/C=N\S(=O)(=O)c2ccccc2)cc1,0.89%,
CCOc1cc(-c2cc(-c3ccc(NC(C)=O)cc3)nc(N)c2C#N)ccc1O,,11.2 µM (active)
Cc1ccc(-n2nc3c(=O)n(C(C)C(=O)NCc4ccc5c(c4)OCO5)nc(C)c3c2C)cc1 (stereo not given),,11.2 µM (active)
O=C(O)Cc1sc(-c2ccccc2)nc1-c1cccs1,7.27%,
CN1CCC(N(C)S(=O)(=O)c2ccc(NC(=O)c3cccc(C#N)c3)cc2)CC1,-4.18%,
COc1ccc(NC(=O)c2cnc(NS(=O)(=O)c3ccccc3)nc2)cc1,19.5%,
CC1CCN(c2ccc([N+](=O)[O-])c(SCCO)c2)CC1,,10 µM (active)
COc1cc(C)ccc1OCC(=O)OCC(=O)c1ccc[nH]1,5.28%,
O=C(Nc1cccc(S(=O)(=O)NC2=NCCC2)c1)c1ccc(F)cc1F,-7.06%,
Cn1c(=O)[nH]c(=O)c2c1nc(Br)n2CCCCSc1nc2ccccc2o1,,12.6 µM (active)

SMILES,"activity change, negative = inhibition",Potency
CC(=O)Nc1ccc(-c2nc3ccccc3o2)cc1,-1.93%,
O=C1COc2c1ccc(O)c2O,13.3%,
O=C(Cc1ccccc1)NNC(=O)C1CCN(c2ncccn2)CC1,-20.5%,
COc1ccc(C(=O)OCc2cc(=O)n3ccsc3n2)cc1F,-17%,
C/C(=N/Nc1nc(-c2ccccc2)c(CC(=O)O)s1)c1ccccc1,,12.6 µM (active)
Nc1ccc(Nc2ccccc2)cc1,-12.8%,
O=C(c1ccc2c(c1)C(=O)N(c1ccc(Cl)cc1)C2=O)N1CCN(c2ccccn2)CC1,-1.51%,
COc1ccccc1CNC(=O)CSc1nc(=O)n(Cc2ccncc2)c2c1CCC2,3.26%,
COc1ccccc1C(=O)NCCC(=O)NN1C(=O)NC2(CCCCC2)C1=O,19.8%,
O=C(O)c1ccc(S(=O)(=O)c2ccccc2)s1,4.5%,
CCOc1ccc(C(CCc2ccccc2)NC(=O)c2ccc(OC)c(OC)c2)cc1OCC (stereo not given),,10 µM (active)
Cc1ccc(CNC(=O)COC(=O)C2CCC2)cc1,15.2%,
OCC[C@H]1C[C@H](O)[C@@H](O)[C@]2(CCc3ccccc3O2)O1,-5.5%,
CCN1C(=O)[C@H]2[C@@H](c3ccc(C)cc3)N3C(=O)N(c4cccc(Br)c4)C(=O)[C@@]3(CC)[C@H]2C1=O,-6.7%,
O=C1c2ccccc2C2=Nc3ccccc3SC(c3ccccc3F)C12 (stereo not given),,5.01 µM (active)
COc1ccc([C@@H]2[C@@H]3C(=O)N(C(C)(C)C)C(=O)[C@@H]3[C@]3(Cc4ccccc4)C(=O)N(c4cccc(Br)c4)C(=O)N23)cc1,-3.64%,
CN(C(=O)c1ccc(NC(=O)Cc2cccc(NC(=O)C3CCN(C(=O)c4ccccc4)CC3)c2)cc1)C1CC1,,0.562 µM (active)
Cc1ccc(S(=O)(=O)N2CCCCC2)cc1C(=O)N1CCN(CCO)CC1,-5.13%,
Cc1noc(C)c1NC(=O)Nc1cccc2c1O[C@H](CN(C)C(=O)Nc1ccccc1)[C@@H](C)CN([C@H](C)CO)C2=O,25.4%,
CC[C@@H]1Cc2cc(O)ccc2C2=C1c1ccc(O)cc1C[C@H]2CC,,3.16 µM (active)
O=C(COC(=O)Cc1ccccc1F)NCCc1ccccc1,-2.44%,
O=C1CCCCC1Sc1ccc(Cl)cc1[N+](=O)[O-] (stereo not given),11.8%,
CCN(CC)S(=O)(=O)c1cc(C(=O)Nc2cc(S(=O)(=O)N3CCOCC3)ccc2N2CCCC2)ccc1F,-4.92%,
CCc1c(Nc2ccccc2Cl)nc(N)[nH]c1=O,7.34%,
CCCCn1c(N)c(N(CCC(C)C)C(=O)c2ccc(COc3ccccc3)o2)c(=O)[nH]c1=O,-10.5%,

SMILES,"activity change, negative = inhibition",Potency
Cc1ccc(S(=O)(=O)N2[C@@H](c3cccc(Cl)c3)C(C(=O)O)=CC[C@H]2c2ccc(Cl)c(Cl)c2)cc1,22.6%,
CNC(=O)N1c2ccccc2C=Cc2ccccc21,2.06%,
CCN(CC)S(=O)(=O)c1ccc(N2CCCC2)c(NC(=O)c2ccc([N+](=O)[O-])o2)c1,,10 µM (active)
COc1ccc(CNC(=O)C[C@H]2C[C@H](C(=O)N3CCOCC3)[C@@]3(C)c4[nH]c5cc(CCC(=O)N(C)C)ccc5c4CCN3C2=O)cc1OC,19.4%,
O=C(NN=Cc1ccc(N2CCOCC2)cc1)c1cc2ccccc2cc1O,-0.628%,
COc1ccc(NS(=O)(=O)c2ccc(NC(=O)c3ccc(N(C)S(C)(=O)=O)cc3)cc2)cc1,,5.62 µM (active)
CCc1ccc(C(CNc2nc(C(F)(F)F)nc3ccccc23)N(C)C)cc1 (stereo not given),-21.3%,
CN(CC(=O)Nc1ccccc1Cl)C(=O)c1ccccc1SCC(=O)N1CCCC1,8.76%,
CCOc1cc(/C=N/Nc2cc(C)nc3ccc(C)cc23)ccc1O,,10 µM (active)
O=C(Cc1ccccc1)n1nc(-c2ccccc2)nc1NCc1ccco1,6.35%,
CCCn1c(C(=O)c2ccccc2OC)nc2ccccc21,-3.79%,
CCOC(=O)c1ccc(NC(=O)CCn2c(=O)oc3ccccc32)cc1,24.3%,
Cc1ccc(C(=O)Nc2nnc(-c3cccs3)s2)cc1C,9.59%,
CC(=O)c1c(C)[nH]c(C(=O)COC(=O)CCOc2ccc(C)cc2)c1C,21.2%,
COc1ccccc1NS(=O)(=O)c1ccc(C)c(C(=O)NNC(=O)c2csc(N3CCOCC3)n2)c1,-6.37%,
c1ccc2sc(NN=C3CCCC3)nc2c1,-20.9%,
CCOC(=O)c1c(NC(=O)CSc2cn(CC)c3ccccc23)sc2c1CCC2,5.24%,
Clc1c(OCCCn2ccnc2)ccc2ccccc12,,14.1 µM (active)
Cc1ccc(C(=O)CSc2ccccc2C(=O)O)cc1,12.5%,
Cc1ccc(-n2ncc3c2ncn2nc(-c4ccco4)nc32)c(C)c1,-1.19%,
CC1(C)C[C@H]2C3=CCC4[C@@]5(C)CC[C@H](O)[C@](C)(CO)C5CC[C@@]4(C)[C@]3(C)C[C@@H](O)[C@@]2(CO)[C@@H](O)[C@@H]1O (stereo not given in full),8.47%,
Cc1cccc(C)c1NC(=O)CN(C)C(=O)CCC(=O)c1ccccc1,9.78%,
O=C(Nc1ccc(CSc2ccccc2)cc1)c1ccc(CN2CCOCC2)cc1,,3.16 µM (active)
O=C(Nc1cccc(Br)c1)C1CC(=O)N(C2CCCC2)C1 (stereo not given),4.1%,
Clc1ccc(CN2CCN(/N=C/c3cccnc3)CC2)cc1,-3.56%,
